Assay outcomes from PubChem BioAssay.
KB-V1 MDR tox = qHTS assay for MDR1-selective chemotherapeutics: Primary screen using the drug-selected MDR subline cells KB-V1; 3.4% of 400,000 active; Potency, µM (doses to about 46.1 µM), hits mostly cytotoxic; KB-V1 MDR cells viability, CellTiter-Glo, 72 h; note: nearly all actives have a fitted effect of over 60% in size
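KB-V1 cells (P-gp-expressing MDR subline of KB-3-1) in phenol-red-free DMEM with 10% FBS were exposed to library compounds over a concentration series for 72 h at 37 degrees C. Viability read by CellTiter-Glo luminescence; concentration-effect curves fitted after normalization.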
SW480 rereplic = A quantitative high throughput screen for small molecules that induce DNA re-replication in SW480 colon adenocarcinoma cells. Potency, µM (highest dose often 46.1 µM), actives largely listed as activators. AID 624297, 2012. 1.8% of 340,000 active. SW480 DNA re-replication, Hoechst DNA content imaging, 48 h; note: nearly all actives have a fitted effect of over 55% in size
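Hoechst fluorescence of nuclei (405 nm excitation, 500-530 nm emission) measured by plate-scanning imager after 48 hr compound exposure at 37 C; re-replication scored as increased number of nuclei with elevated intensity.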
KB-3-1 cytotox = qHTS assay for MDR1-selective chemotherapeutics: Primary screen using the parental adenocarcinoma cell KB-3-1 | KB-3-1 viability, CellTiter-Glo ATP luminescence, 72 h | Potency, µM (titrated, usually from 46.1 µM), actives largely listed as cytotoxic | 1.4% of 400,000 active; note: nearly all actives have a fitted effect of over 60% in size
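Parental KB-3-1 adenocarcinoma cells in phenol-red-free DMEM with 10% FBS were pin-treated with compounds at several concentrations, incubated 72 h at 37 °C, and viability read by CellTiter-Glo luminescence; concentration-effect curves were fitted after normalization.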
PINK1 modulator = A Quantitative High throughput Screen to Identify Chemical Modulators of PINK1 Expression | PINK1 immunofluorescence, high-content cytometry, 24 h | Potency, µM (titrated, usually from 76.6 µM), actives largely listed as activators | 0.2% of 410,000 active | AID 624263, 2012; active = well fitted activation curve with a large enough effect; inconclusive = small, poorly fitted or top-dose-only effect; cell line not stated here; note: nearly all actives have a fitted effect of over 65% in size
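A stable cell line was treated with compounds at 5 concentrations for 24 hours, with CCCP as control. PINK1 levels and mitochondrial localization were measured by immunofluorescence with mitochondrial, cell and nuclear markers after fixation, read by laser-scanning cytometry.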
MCF10A rerep = A quantitative high throughput screen for small molecules that induce DNA re-replication in MCF 10a normal breast cells. MCF 10A DNA re-replication, Hoechst nuclear intensity, 48 h. Potency, µM (series often up to 46.1 µM), actives largely listed as activators. 2.9% of 350,000 active; note: nearly all actives have a fitted effect of over 50% in size
A number is an active result; . = inactive; ? = inconclusive; / = no result shown. This is a sample that favours compounds with a hit; in the whole collection about 6.7% have one here. Unless noted, calls come from the whole dose curve; as a rule, active = well fitted curve in the direction sought with a large enough effect; inconclusive = small, poorly fitted or top-dose-only effect, or another doubt; inactive = no such curve, though single readings can be large; an effect the other way counts as inactive or inconclusive.

SMILES	KB-V1 MDR tox	SW480 rereplic	KB-3-1 cytotox	PINK1 modulator	MCF10A rerep
O=C(NC1CCCCCC1)C1c2ccccc2C(=O)N1Cc1ccc(F)cc1 (configuration not stated)	.	/	.	.	/
CCOC(=O)c1c(-c2ccccc2)[nH]c2ccc(O)cc12	.	.	.	.	.
CC/C(=N\NC(=O)c1ccoc1C)c1ccc(C)o1	.	.	.	.	.
O=C(Nc1ccncc1)Nc1cccc(Cl)c1Cl	.	.	.	.	.
COc1ccc(Cc2n[nH]c(=S)n2NC(=O)Nc2ccc(Cl)c(Cl)c2)cc1	.	.	.	39.8µM	.
COc1ccc(N(C)C2=NS(=O)(=O)c3ccccc32)cc1	.	2.6µM	?	.	5.8µM
Cc1ccc(S(=O)(=O)N2CCCC2CNC(=O)C(=O)Nc2ccc(F)cc2F)cc1 (configuration not stated)	?	?	?	.	?
CC(C)(C)C1CCc2c(sc(NC(=O)C3CCCO3)c2C(N)=O)C1 (configuration not stated)	.	?	.	.	17.8µM
Cc1ccccc1N1CCN(C(=S)c2ccc([N+](=O)[O-])cc2)CC1	16.4µM	.	.	.	.
CC1CN(Cc2nc3c(c(=O)n(C)c(=O)n3C)n2CCc2ccccc2)CC(C)O1 (configuration not stated)	.	.	.	.	.
Cc1cc(C)c(C#N)c(SCc2nnc(-c3ccccc3)o2)n1	3.66µM	8.2µM	.	.	2.59µM
Cc1ccc(S(=O)(=O)CCC(=O)NC2CCCCC2)cc1	.	.	.	.	.
COc1cc(C2C(C#N)=C(N)Oc3cc(N(C)C)ccc32)cc2c1OCO2 (configuration not stated)	0.016µM	.	0.82µM	.	?
Cn1cccc1C(=O)N1CCC2(CC1)CCN(c1ccccn1)CC2	/	/	/	.	/
O=C(Nc1cc(F)ccc1F)c1cc2nc(-c3ccco3)cc(C(F)(F)Cl)n2n1	.	/	.	.	/
Cc1cccc(C(=O)OCC(=O)c2c(C)[nH]c3ccccc23)c1O	.	.	.	.	.
CCOc1ccccc1-n1cc2c(c1-c1ccc(OC)cc1)c(=O)n(C)c(=O)n2C	.	/	.	.	/
c1ccc(Nc2cc(-c3ccccc3)nc3ncnn23)cc1	14.6µM	?	.	.	?
N=c1c(C(=O)NCc2ccc(F)cc2)cc2c(=O)n3ccccc3nc2n1CCCN1CCOCC1	.	?	.	.	2.82µM
Cc1cccc(NC(=O)c2cccc3c2C(=O)c2ccccc2-3)c1	6.5µM	.	.	.	.
CC(C)CC(=O)NC(Nc1ccc([N+](=O)[O-])cc1)C(Cl)(Cl)Cl (configuration not stated)	18.4µM	.	?	?	.
Cc1cccc(NC(=O)Cn2cnc3c(oc4nc5c(cc43)COC(C)(C)C5)c2=O)c1	.	.	.	.	?
CCOC(=O)c1cc(C)nn1-c1nc(Cl)cc(OC)n1	.	.	.	.	.
Cc1cc2ncc(-c3ccccc3)nc2cc1C	.	?	.	.	.
Cc1ccc(C)c(CSc2nnc(-c3cccnc3)o2)c1	18µM	.	.	.	.
SMILES	KB-V1 MDR tox	SW480 rereplic	KB-3-1 cytotox	PINK1 modulator	MCF10A rerep
Cc1nc2ncnn2c(Nc2ccc3c(c2)OCO3)c1Cc1ccccc1	16µM	.	?	.	.
CCOC(=O)CSc1cccc2cccnc12	23.1µM	6.51µM	?	.	.
O=C(CSc1nc(O)cc(=O)[nH]1)N1c2ccccc2Sc2ccccc21	.	.	.	.	.
O=C1c2ccccc2[C@@H]2C[C@@H](O)[C@H](Nc3cccc(C(F)(F)F)c3)CCN12	.	.	.	.	.
CN(C)CC(C)(C)NS(=O)(=O)c1ccc(Cl)cc1	.	?	.	/	15µM
CCOc1ccc(-c2nc(-c3ccc(OC)cc3)no2)cc1OCC	13µM	.	.	.	.
O=C(CCNS(=O)(=O)c1ccccc1)OCc1ccc([N+](=O)[O-])cc1	.	/	.	.	/
CC(C)(C)S(=O)(=O)/C(C#N)=N/Nc1ccc(Cl)cc1	?	.	?	28.2µM	?
CCOC(=O)N1CC=C2C(C#N)=C(N)C(C#N)(C#N)[C@H](c3cccs3)C2C1 (some centres not stated)	9.2µM	.	.	.	.
Cc1cccc(OC(C)C(=O)N(Cc2cccs2)C2CCS(=O)(=O)C2)c1C (configuration not stated)	5.8µM	.	.	.	.
CN(C)Cc1ccccc1-c1nc(N(C)C)c2ccccc2n1	/	/	/	.	/
CCC1(C2CCN(C(=O)c3coc4c3C(=O)CCC4)CC2)NC(=O)N(CCc2scnc2C)C1=O (configuration not stated)	/	/	/	.	/
O=C(NCc1ccco1)C1CC(c2ccc(Cl)cc2)=NO1 (configuration not stated)	.	.	.	.	?
CCN(CC)c1ccc(/C=C/c2cccc[n+]2C)c(OC)c1	.	18µM	0.65µM	10µM	?
COc1ccc(Cl)cc1NC(=O)CNC(c1ccccc1)c1ccccc1	15µM	?	?	.	?
CC(OC(=O)C1=Cc2ccccc2OC1)C(=O)NC1CCCC1 (configuration not stated)	.	.	.	.	.
Cc1cc(C)cc(OCCNC(=O)c2cc(S(=O)(=O)N3CCOCC3)ccc2F)c1	?	?	23.1µM	.	.
CCc1cccc(CC)c1-n1c(SCC(=O)N2CCCc3ccccc32)nc(O)cc1=O	.	.	.	.	.
CC(C)Oc1cc(F)ccc1-c1cc(C(=O)NCCc2ccncc2)[nH]n1	.	/	.	.	/
COc1ccc(CCNC(=O)c2c(C)nn(-c3ccc(F)cc3)c2-n2cccc2)cc1OC	5.2µM	/	5.8µM	?	/
CC(OC(=O)C1CCN(c2ccc(C(F)(F)F)cn2)CC1)C(=O)NC1CCCCC1C (configuration not stated)	23µM	.	.	.	.
O=C(NNc1ccccn1)C(=O)NNS(=O)(=O)c1ccc(F)cc1	?	?	.	.	?
CC(C)(C)OC(=O)[C@H](Cc1ccccc1)NC(=O)c1[nH]cnc1C(=O)Nc1ccccc1F	21µM	/	?	.	/
COc1ccc(C(c2sc3ncnn3c2O)N2CCN(c3ccccc3F)CC2)cc1OC (configuration not stated)	1.6µM	.	2.9µM	.	.
COc1ccc(OC)c(NC(=O)C2=C(C)Nc3ncnn3C2c2cccs2)c1 (configuration not stated)	.	.	.	.	.
COc1ccc(CCN(C)C(=O)c2cc(-c3ccc(C)cc3)nc3ccccc23)cc1OC	.	.	.	.	?
Cc1ccc2c(c1)C(=O)C(=O)N2CC1COc2ccccc2O1 (configuration not stated)	20.6µM	23.1µM	?	.	?
C[C@H](CO)N1C[C@H](C)[C@H](CN(C)S(=O)(=O)c2cccc(F)c2)Oc2ncc(-c3cccc(C(=O)N(C)C)c3)cc2C1=O	.	/	.	.	/
